From the supplement of paper PMC8728848
This is one part of a sample in which the strongest signals are shown more often than they occur.

Tests used:
Assay in all cases: glycan array binding signal (z-score within array); higher = stronger binding
Conditions in all cases: glycan notation: IUPAC condensed, linker removed
[1] = biological target: Fuc(a1-2)Gal(b1-3)GalNAc(a1-3)[Fuc(a1-2)]Gal(b1-4)Glc
How it was run: (§1)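 Columns mapping to the same glycan were averaged after glycan names were converted to IUPAC-condensed notation. The data come from 3228 arrays in the Consortium for Functional Glycomics database, limited to those with an available protein sequence. Binding is reported as a within-array Z-score averaged across arrays of one protein sequence and across linkers.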

[2] = biological target: Fuc(a1-2)Gal(b1-3)GlcNAc(b1-3)Gal(b1-4)Glc
How it was run: as §1

[3] = biological target: Fuc(a1-2)Gal(b1-3)GlcNAc(b1-3)[Gal(b1-4)GlcNAc(b1-6)]Gal(b1-4)Glc
How it was run: as §1

[4] = biological target: Fuc(a1-2)Gal(b1-4)GlcNAc(b1-3)[Fuc(a1-2)Gal(b1-4)GlcNAc(b1-6)]GalNAc
How it was run: as §1

[5] = biological target: Fuc(a1-2)Gal(b1-4)[Fuc(a1-3)]GlcNAc
How it was run: as §1

Fuc(a1-2)Gal6S(b1-4)Glc = biological target: Fuc(a1-2)Gal6S(b1-4)Glc
How it was run: as §1

[6] = biological target: Fuc(a1-2)[Gal(a1-3)]Gal(b1-3)GlcNAc
How it was run: as §1

[7] = biological target: Fuc(a1-2)[Gal(a1-3)]Gal(b1-4)GlcNAc
How it was run: as §1

[8] = biological target: Fuc(a1-2)[GalNAc(a1-3)]Gal(b1-3)GlcNAc(b1-2)Man(a1-3)[Fuc(a1-2)[GalNAc(a1-3)]Gal(b1-3)GlcNAc(b1-2)Man(a1-6)]Man(b1-4)GlcNAc(b1-4)GlcNAc
How it was run: as §1

[9] = biological target: Fuc(a1-2)[GalNAc(a1-3)]Gal(b1-4)GlcNAc(b1-2)Man
How it was run: as §1

Gal(a1-3)Gal(b1-3)GlcNAc = biological target: Gal(a1-3)Gal(b1-3)GlcNAc
How it was run: as §1

[10] = biological target: Gal(a1-3)Gal(b1-3)GlcNAc(b1-2)Man
How it was run: as §1

[11] = biological target: Gal(a1-3)Gal(b1-4)GlcNAc(b1-2)Man(a1-3)[Gal(a1-3)Gal(b1-4)GlcNAc(b1-2)Man(a1-6)]Man(b1-4)GlcNAc(b1-4)GlcNAc
How it was run: as §1

[12] = biological target: Gal(b1-3)GlcNAc(b1-3)Gal(b1-3)GlcNAc
How it was run: as §1

[13] = biological target: Gal(b1-3)[Fuc(a1-4)]GlcNAc(b1-2)Man
How it was run: as §1

[14] = biological target: Gal(b1-3)[Fuc(a1-4)]GlcNAc(b1-2)Man(a1-3)[Gal(b1-3)[Fuc(a1-4)]GlcNAc(b1-2)Man(a1-6)]Man(b1-4)GlcNAc(b1-4)[Fuc(a1-6)]GlcNAc
How it was run: as §1

[15] = biological target: Gal(b1-3)[Fuc(a1-4)]GlcNAc(b1-3)Gal(b1-3)[Fuc(a1-4)]GlcNAc
How it was run: as §1

[16] = biological target: Gal(b1-3)[Neu5Ac(a2-6)]GalNAc
How it was run: as §1

[17] = biological target: Gal(b1-4)GlcNAc(b1-2)Man(a1-3)[Gal(b1-4)GlcNAc(b1-2)Man(a1-6)]Man(b1-4)GlcNAc(b1-4)GlcNAc
How it was run: as §1

[18] = biological target: Gal(b1-4)GlcNAc(b1-2)Man(a1-3)[GlcNAc(b1-4)][Gal(b1-4)GlcNAc(b1-2)Man(a1-6)]Man(b1-4)GlcNAc(b1-4)GlcNAc
How it was run: as §1

[19] = biological target: Gal(b1-4)GlcNAc(b1-2)[Gal(b1-4)GlcNAc(b1-4)]Man(a1-3)[Gal(b1-4)GlcNAc(b1-2)[Gal(b1-4)GlcNAc(b1-6)]Man(a1-6)]Man(b1-4)GlcNAc(b1-4)GlcNAc
How it was run: as §1

[20] = biological target: Gal(b1-4)GlcNAc(b1-2)[Gal(b1-4)GlcNAc(b1-4)]Man(a1-3)[GlcNAc(b1-4)][Gal(b1-4)GlcNAc(b1-2)Man(a1-6)]Man(b1-4)GlcNAc(b1-4)GlcNAc
How it was run: as §1

[21] = biological target: Gal(b1-4)GlcNAc(b1-3)Gal(b1-3)GlcNAc
How it was run: as §1

[22] = biological target: Gal(b1-4)GlcNAc(b1-3)Gal(b1-4)GlcNAc(b1-3)Gal(b1-4)GlcNAc(b1-3)Gal(b1-4)GlcNAc(b1-2)[Gal(b1-4)GlcNAc(b1-3)Gal(b1-4)GlcNAc(b1-3)Gal(b1-4)GlcNAc(b1-3)Gal(b1-4)GlcNAc(b1-6)]Man(a1-6)[Gal(b1-4)GlcNAc(b1-3)Gal(b1-4)GlcNAc(b1-3)Gal(b1-4)GlcNAc(b1-3)Gal(b1-4)GlcNAc(b1-2)Man(a1-3)]Man(b1-4)GlcNAc(b1-4)[Fuc(a1-6)]GlcNAc
How it was run: as §1

[23] = biological target: Gal(b1-4)GlcNAc(b1-6)GalNAc
How it was run: as §1

[24] = biological target: Gal(b1-4)GlcNAc(b1-6)[Gal(b1-4)GlcNAc(b1-3)]GalNAc
How it was run: as §1

[25] = biological target: Gal3S(b1-3)[Fuc(a1-4)]GlcNAc
How it was run: as §1

Gal3S(b1-4)Glc6S = biological target: Gal3S(b1-4)Glc6S
How it was run: as §1

Gal6S(b1-3)GlcNAc6S = biological target: Gal6S(b1-3)GlcNAc6S
How it was run: as §1

[26] = biological target: GalNAc(b1-3)Gal(a1-6)Gal(b1-4)Glc
How it was run: as §1

B1: EULS2 M1 (Oryza sativa) (protein)
chain: MVYCRANPNYAMTARNGAVVLAPANPKDEYQHWIKDMRWSTSIKDEEGYPAFALVNKATGQAIKHSLGQSHPVRLVPYNPEVMDESVLWTESRDVGNGFRCIRMVNNIYLNFDAFHGDKYHGGVRDGTDIVLWKLCEGDNQRWKIQPYYILEQKLISEEDLNSAVDHHHHHH
- glycan array binding signal (z-score) [1]: -0.333
- glycan array binding signal (z-score) [2]: -0.208
- glycan array binding signal (z-score) [3]: -0.34
- glycan array binding signal (z-score) [4]: -0.457
- glycan array binding signal (z-score) [5]: -0.363
- glycan array binding signal (z-score) (Fuc(a1-2)Gal6S(b1-4)Glc): -1.48
- glycan array binding signal (z-score) [6]: 0.694
- glycan array binding signal (z-score) [7]: -0.349
- glycan array binding signal (z-score) [8]: 3.99
- glycan array binding signal (z-score) [9]: -1
- glycan array binding signal (z-score) (Gal(a1-3)Gal(b1-3)GlcNAc): 3.45
- glycan array binding signal (z-score) [10]: -0.609
- glycan array binding signal (z-score) [11]: 0.844
- glycan array binding signal (z-score) [12]: -0.334
- glycan array binding signal (z-score) [13]: 1.75
- glycan array binding signal (z-score) [14]: 1.19
- glycan array binding signal (z-score) [15]: 3.42
- glycan array binding signal (z-score) [16]: 1.39
- glycan array binding signal (z-score) [17]: -0.312
- glycan array binding signal (z-score) [18]: 1.31
- glycan array binding signal (z-score) [19]: -0.584
- glycan array binding signal (z-score) [20]: 0.188
- glycan array binding signal (z-score) [21]: -0.203
- glycan array binding signal (z-score) [22]: 0.636
- glycan array binding signal (z-score) [23]: 0.271
- glycan array binding signal (z-score) [24]: -0.195
- glycan array binding signal (z-score) [25]: -0.905
- glycan array binding signal (z-score) (Gal3S(b1-4)Glc6S): 2.56
- glycan array binding signal (z-score) (Gal6S(b1-3)GlcNAc6S): 10.9
- glycan array binding signal (z-score) [26]: 2.84
